EPAC2 ag = activates human EPAC2 exchange factor | Q8WZA2 | EPAC2 activation, biochemical qHTS; response scale: 100% = 6.5 mM cAMP response | Potency, µM (highest dose often 154 µM), most hits filed as activators | actives 0.079% (n = 360,000) | AID 720711; note: nearly all actives have a fitted effect of over 50% in size
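In this primary screen, activation is scored as increased exchange of BODIPY-GDP from Rap1B by 100 nM EPAC2, with 50 uM GDP as competitor. Signal is normalized to the 6.5 mM cAMP agonist control.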
KCNH2 3.1 inh = inhibitors of human KCNH2 3.1 potassium channel isoform. U2OS KCNH2 3.1, thallium flux FluxOr; hits give low values. actives 0.95% (n = 340,000). activity change, % (tested at about 1.8 µM). AID 720553;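 active = maximum activity change below -70%; inconclusive = maximum activity change from -70% to -50%; inactive = maximum activity change above -50%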;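 note: thallium influx rate constant from kinetic fluorescence after stimulation buffer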
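Measured as rate of thallium-driven FluxOr signal in transduced U2OS cells carrying the 3.1 channel, read kinetically for 2 min upon stimulation; values are rate constants scaled to DMSO control wells.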
EPAC1 antagonist = antagonists of human EPAC1; O95398; EPAC1 GEF assay, Rap1b-BODIPY-GDP exchange fluorescence; Potency, µM (titrated, usually from 115 µM), hits mostly inhibitors; actives 0.14% (n = 360,000); note: nearly all actives have a fitted effect of over 50% in size
Target sequence (O95398 whole entry, looked up): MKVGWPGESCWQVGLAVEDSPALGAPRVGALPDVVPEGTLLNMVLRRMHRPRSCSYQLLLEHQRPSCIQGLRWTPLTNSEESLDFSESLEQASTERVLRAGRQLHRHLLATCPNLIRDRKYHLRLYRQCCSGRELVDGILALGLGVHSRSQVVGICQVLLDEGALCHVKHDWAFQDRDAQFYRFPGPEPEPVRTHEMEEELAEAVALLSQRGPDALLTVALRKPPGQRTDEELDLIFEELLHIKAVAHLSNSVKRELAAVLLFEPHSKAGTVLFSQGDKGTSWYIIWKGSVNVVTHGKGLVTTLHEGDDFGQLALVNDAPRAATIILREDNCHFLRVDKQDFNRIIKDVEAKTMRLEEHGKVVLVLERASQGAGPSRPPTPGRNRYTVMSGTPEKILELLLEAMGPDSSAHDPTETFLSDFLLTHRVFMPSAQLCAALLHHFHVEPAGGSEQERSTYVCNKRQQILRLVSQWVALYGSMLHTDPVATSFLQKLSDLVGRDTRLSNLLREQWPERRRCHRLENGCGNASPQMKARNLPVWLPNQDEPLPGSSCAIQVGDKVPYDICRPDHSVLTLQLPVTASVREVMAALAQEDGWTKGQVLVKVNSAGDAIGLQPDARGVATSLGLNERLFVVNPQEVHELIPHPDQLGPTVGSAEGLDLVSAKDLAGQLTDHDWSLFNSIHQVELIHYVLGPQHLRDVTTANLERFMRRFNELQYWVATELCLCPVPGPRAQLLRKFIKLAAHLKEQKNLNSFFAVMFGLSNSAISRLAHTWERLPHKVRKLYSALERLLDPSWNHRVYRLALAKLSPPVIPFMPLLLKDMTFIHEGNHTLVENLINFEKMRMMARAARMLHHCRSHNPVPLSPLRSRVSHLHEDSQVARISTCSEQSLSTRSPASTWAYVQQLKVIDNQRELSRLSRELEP
EPAC2 antagonist = EPAC2 (human) antagonism. AID 720708. EPAC2 GEF exchange of Rap1B-BODIPY-GDP, fluorescence. actives 0.18% (n = 360,000). Potency, µM (top dose mostly 114 µM), actives largely listed as inhibitors. Q8WZA2; note: nearly all actives have a fitted effect of over 45% in size
EPAC1 ag = EPAC1 (human) agonism | O95398 | EPAC1 agonist qHTS, biochemical assay; response scale: 100% = response to 6.5 mM cAMP | Potency, µM (top dose mostly 154 µM), usual class: activators | actives 0.073% (n = 360,000) | AID 720707; note: nearly all actives have a fitted effect of over 60% in size
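Read-out is the fluorescence drop as BODIPY-GDP leaves Rap1B (480 nm excitation, 540 nm emission), recorded every 5 minutes over 30 minutes. Reactions held 100 nM EPAC1, 250 nM Rap1B–BODIPY-GDP and 50 uM GDP, with 6.5 mM cAMP setting full activation.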
hERG WT inh = inhibitors of human wildtype KCNH2 potassium channel; U2OS, BacMam KCNH2, thallium flux FluxOr; hits give low values; Q12809; activity change, % at 1.84 µM; actives 0.37% (n = 340,000);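 active = maximum activity change below -70%; inconclusive = maximum activity change between -70% and -50%; inactive = maximum activity change above -50%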
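U2OS cells were transduced with wild-type KCNH2 virus (2.03 x 10^8 / mL) for 4 h at room temperature, then cultured overnight at 37 C. Thallium flux was read with FluxOr dye. Rate constants were normalized to DMSO controls.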
Large screens that a line does not name were inactive. Compounds with a hit are over-represented: about 1.4% of the library has one in this group of screens. Unless noted, calls come from the whole dose curve; as a rule, active = well fitted curve in the direction sought with a large enough effect; inconclusive = small, poorly fitted or top-dose-only effect, or another doubt; inactive = no such curve, though single readings can be large; an effect the other way counts as inactive or inconclusive.

OCc1nc2ccccc2n1Cc1c(F)cccc1Cl	none
COC(=O)C1=CN(c2ccc(N3CCOCC3)cc2)C(N)=C(C#N)C1c1cccc(F)c1 (stereo not given)	none (no result: KCNH2 3.1 inh, hERG WT inh)
CCCCNC(=O)Cn1cnc2sc(C(=O)OCC)c(C)c2c1=O	none
CC[C@@H]1CC=C[C@H]2[C@H]1C(=O)N(Cc1ccccc1)[C@H]2c1ccc(C(F)(F)F)cc1	KCNH2 3.1 inh -77, EPAC2 antagonist inconclusive
Cc1ccc(NC(=O)CCN2CCN(C/C=C/c3ccccc3)CC2)cc1C	KCNH2 3.1 inh -96
Cc1ccc(NC(=S)NCc2ccc3c(c2)cc(C)n3C)c(C)c1	KCNH2 3.1 inh -103 (no result: hERG WT inh)
O=C(COC(=O)c1cc(S(=O)(=O)N2CCOCC2)ccc1Cl)NCc1ccccc1	none
C=CCn1c(=O)c(C(C)=O)cn(N(C)c2ncc(C(F)(F)F)cc2Cl)c1=O	KCNH2 3.1 inh -114
O=[N+]([O-])c1ccc(N2CCN(C(=S)Nc3ccccc3)CC2)cc1	none
COCCNC(=O)C1(C)CCCN(Cc2csc(-c3ccc(Cl)cc3)n2)C1 (stereo not given)	none (no result: KCNH2 3.1 inh, hERG WT inh)
O=C(O[C@@H]1OC2COC(=O)c3cc(O)c(O)c(O)c3-c3c(cc(O)c(O)c3O)C(=O)O[C@@H]([C@H]1O)[C@@H]2O)c1cc(O)c(O)c(O)c1	EPAC1 antagonist 89µM
COc1ccc(Cl)cc1NC(=O)C(C)N1CCN(C/C=C/c2ccccc2)CC1 (stereo not given)	KCNH2 3.1 inh -93, hERG WT inh -75
O=C(CSc1nnc(CNC(=O)c2ccccc2)o1)NCC1CCCO1 (stereo not given)	none
CCN(Cc1ccccc1)C1CCN(Cc2ccc(SC)cc2)CC1	none
O=C(N/N=C/c1ccc(F)cc1)c1cc(-c2ccco2)nc2ccccc12	EPAC1 antagonist 79µM
CN(c1ccccc1)S(=O)(=O)c1ccc(C(=O)NCC(c2ccco2)N2CCCCC2)cc1 (stereo not given)	none
COc1ccc(S(=O)(=O)N2CCC(C(=O)NCCc3ccccc3)CC2)cc1	none
O=S(=O)(NCC(c1cccnc1)N1CCOCC1)c1cccs1 (stereo not given)	none
Cc1cc(Br)ccc1NC(=O)c1sc2ncnc(N3CCN(c4ccccn4)CC3)c2c1C	KCNH2 3.1 inh -110, EPAC1 antagonist inconclusive, hERG WT inh -106
CCc1nc2c(OCc3cccc(Cl)c3)cccn2c1N(C)C(=O)C(C)C	none (no result: KCNH2 3.1 inh, hERG WT inh)
CCCCCCCCN1C(=O)[C@H](CC(=O)NCc2cccc(C(F)(F)F)c2)C[C@@]2(C(=O)OCC)CCCC=C12	none (no result: KCNH2 3.1 inh, hERG WT inh)
Cc1ccc(-c2csc(=S)[nH]2)cc1	KCNH2 3.1 inh -78
COc1ccc(/C=N/NC(=O)c2ccc(Br)cc2)cc1CN1CCOCC1	KCNH2 3.1 inh -85
O=C(Nc1ccc(Cl)cc1)C1Cc2c(-c3ccccc3)ccnc2O1 (stereo not given)	none (no result: KCNH2 3.1 inh, hERG WT inh)
COC(=O)[C@@]12C[C@@H](CC(=O)NCCC(C)C)C(=O)N(Cc3cccc4ccccc34)C1=CCC(C)(C)C2	EPAC1 antagonist inconclusive (no result: KCNH2 3.1 inh, hERG WT inh)
CCOc1ccc(/C=N/NC(=O)c2ccoc2C)cc1OC	none
CCC(Oc1ccccc1)C(=O)Nc1ccccc1N1CCCCC1 (stereo not given)	EPAC2 antagonist 13µM
CCOC(=O)c1sc2ncn(CC(=O)NCC3CCCO3)c(=O)c2c1C (stereo not given)	KCNH2 3.1 inh -180.5
COc1cccc(-c2cc(C(=O)N3CCc4ccccc4C3)[nH]n2)c1	hERG WT inh -302
O=c1c(Cc2c(F)cccc2Cl)c(O)ccn1CCc1ccccn1	KCNH2 3.1 inh -92.4, EPAC1 antagonist inconclusive
COC(=O)c1cc(OC)c(OC)cc1NC(=O)CN1CCOCC1	hERG WT inh -236
CCN1CCN(CCNC(=O)c2ccc(/C=C3/Sc4ccccc4N(Cc4cccc(Cl)c4)C3=O)cc2)CC1	KCNH2 3.1 inh inconclusive
O=c1[nH][nH]c2c(N=Cc3ccccc3O)ccc(F)c12	EPAC1 antagonist 40µM
CCOC(=O)CC(=O)CSCC(=O)Nc1ccc(C)cc1	KCNH2 3.1 inh -75
O=C(c1cc(COc2ccc(F)c(F)c2)on1)N1CCN(C2CCCCC2)C(=O)C1	KCNH2 3.1 inh -125
CCOC(=O)C1=C(C)Nc2nc(SCC)[nH]c(=O)c2C1c1ccncc1 (stereo not given)	none
Cc1cc(Br)ccc1NC(=O)C1C2CCC(O2)C1C(=O)O (stereo not given)	none
Cc1cccc(CN2CCC(Oc3ccc(C(=O)N4CCCCC4)cc3)CC2)c1	none
NS(=O)(=O)c1ccc(CCNCc2ccccc2OCc2ccc(Cl)cc2)cc1	KCNH2 3.1 inh -70.9
Cn1cc(Br)c(NC(=O)/C=C/C(=O)O)n1	KCNH2 3.1 inh -122
Cn1c(CN2CCCCC2)nc2cc([N+](=O)[O-])ccc21	KCNH2 3.1 inh -185.4
O=C(C1CCN(CCCc2ccccc2)CC1)N(CCc1ccccc1)Cc1ccccc1	KCNH2 3.1 inh -110.4, hERG WT inh -88.6
CCCCCCN1CCN(C2CN(Cc3ccc([N+](=O)[O-])cc3)S(=O)(=O)C2)CC1 (stereo not given)	KCNH2 3.1 inh -112, hERG WT inh -96
O=C(Nc1ccnn1C1CCN(Cc2ccccc2)CC1)C1CCCC1	none
COc1cc(OC)c(NC(=S)NCc2ccc(F)cc2)cc1Cl	KCNH2 3.1 inh -107
CCN1CCN(CCNC(=O)c2ccc3c(c2)N(Cc2ccc(F)cc2)C(=O)/C(=C/c2ccccc2)S3)CC1	KCNH2 3.1 inh -87.5, EPAC2 antagonist inconclusive
CC(NS(=O)(=O)c1cc2c3c(c1)CCN3C(=O)CC2)c1ccccc1 (stereo not given)	none
C=CCN(C(=O)CCC(=O)Nc1cc(C)on1)C(C(=O)NC(C)(C)C)c1ccc(OC)cc1 (stereo not given)	none
COc1ccc(Cn2nnnc2C(c2ccc(C)cc2)N2CCN(C3CCCC3)CC2)cc1 (stereo not given)	KCNH2 3.1 inh -73
O=c1[nH]nc(Sc2ccccc2)c(=S)[nH]1	none
c1nc(SSc2ncnc3nc[nH]c23)c2[nH]cnc2n1	none (no result: KCNH2 3.1 inh)
O=C1C[C@H]2[C@H](CO)[C@@H](OC(=O)c3ccc(-c4ccccc4)cc3)C[C@H]2O1	none
CN(C)S(=O)(=O)c1ccc(Cl)c(NC(=O)CSc2nc3ccccc3c(=O)n2CCCN2CCOCC2)c1	none
O=C(Nc1ccnn1C1CCN(C2CCC2)CC1)c1ccccc1	none
CCN(CC)S(=O)(=O)c1ccc2c(c1)nc(CCC(=O)OCC(=O)Nc1cc(Cl)cc(Cl)c1)n2C	KCNH2 3.1 inh -83

Screening data as filed in PubChem BioAssay.
